The source made the active and inactive calls.
Experiments:
[1] = system: Human papillomavirus type 1a protein E7 (residues 44-93); experiment: small molecules binding HPV E7 44-93 – biochemical, small-molecule microarray, residues 44-93, 635 nm fluorescence, primary screen (AID 1108); settings: fluorescence 635 nm, higher = more signal;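 further: E7 fragment applied at 1 µg/mL in TBST for 1 h at 4 C; score combines spot fluorescence with its signal to noise ratio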
[2] = hepatitis C replication reporter changes, two-sided – Huh7 cells, luciferase reporter, HCV replication inhibitor project, primary screen (AID 1109); settings: Huh7 HCV replicon luciferase reporter, 48 h; higher = more signal;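 further: huh7 hepatoma cells harbouring a luciferase neomycin HCV replicon reporter; luciferase luminescence as measure of HCV replicon replication; test concentration not given here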
[3] = target: Left-right determination factor 2 (Homo sapiens) (UniProt O00292); experiment: small molecules binding LEFTY2 protein – biochemical, small-molecule microarray, 635 nm fluorescence scan, primary screen (AID 1110); settings: higher = more signal
[4] = target: Calmodulin-1 (Homo sapiens) (UniProt P0DP23); experiment: small molecules binding calmodulin-1 with EGTA – biochemical, small-molecule microarray, Cy5-labelled CALM1, profiling panel (AID 1111); settings: Cy5-CALM1 binding fluorescence, higher = more signal;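 further: labelled calmodulin applied in Tris saline Tween buffer holding calcium plus EGTA and DTT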
[5] = target: Calmodulin-1 (Homo sapiens) (UniProt P0DP23); experiment: small molecules binding Ca-loaded calmodulin-1 – biochemical, small-molecule microarray, Cy5-labelled CALM1, plus calcium, artefact control for SMM control-protein annotation, profiling panel (AID 1112); settings: Cy5-CALM1 binding fluorescence, higher = more signal;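 further: score merges spot fluorescence with signal to noise from triplicate slides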
[6] = probe aWnt5a binding to arrayed compounds – biochemical, biotinylated probe, 635/667 nm fluorescence, primary screen (AID 1113); settings: small-molecule microarray, higher = more signal;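 further: score merges 667 nm fluorescence intensity with signal-to-noise per printed feature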
[7] = probe aShh binding to arrayed compounds – biochemical, biotinylated probe, 635/667 nm fluorescence, primary screen (AID 1114); settings: small-molecule microarray, higher = more signal;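 further: probe is biotin-labelled aShh protein from a stem cell growth factor screen; measures binding of labelled protein to compounds printed on the slide; score merges feature fluorescence at 667 nm with signal-to-noise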
[8] = probe aNog binding to arrayed compounds – biochemical, biotinylated probe, 635/667 nm fluorescence, primary screen (AID 1115); settings: small-molecule microarray, higher = more signal;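 further: probe is biotinylated aNog protein used at 0.15 µg/mL for 1 h at 4 C; z-score combines 667 nm fluorescence of each spot with its signal to noise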
[9] = target: Torsin-1A-interacting protein 1 (Homo sapiens) (UniProt Q5JTV8); experiment: compound microarray binding of lysate hLAP1 – cell lysate, small-molecule microarray, COS7 lysate, 635/667 nm fluorescence, primary screen (AID 1116); settings: 635 nm fluorescence, higher = more signal
[10] = target: Alpha-bungarotoxin (Bungarus multicinctus) (UniProt P60615); experiment: compounds binding labelled alpha-BTX control protein – biochemical, small-molecule microarray, Alexa647 label, 635/667 nm fluorescence, artefact control for SMM control protein annotation, profiling panel (AID 1117); settings: alpha-BTX-A647 binding fluorescence, higher = more signal
Albumin (Bos taurus) = Albumin (Bos taurus) (UniProt P02769); experiment: compounds binding labelled BSA control protein – biochemical, small-molecule microarray, Alexa647 label, 635/667 nm fluorescence, artefact control for SMM control protein annotation, profiling panel (AID 1118); settings: BSA-A647 binding, fluorescence 635 nm, higher = more signal;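 further: score merges 667 nm emission intensity and signal-to-noise per printed compound spot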
[11] = probe aXIP binding to arrayed compounds – biochemical, NeuroSMM set, 635/667 nm fluorescence, primary screen (AID 1119); settings: small-molecule microarray, higher = more signal, called active from +8 up or from −8 down;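 further: probe is the protein aXip251-270 applied at 1 µg/mL to compound-printed slides; binding of probe to printed compounds measured as 667 nm fluorescence plus signal to noise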
[12] = probe aNOTCH3 binding on compound microarray – biochemical, small-molecule microarray, 635/667 nm fluorescence, primary screen (AID 1120); settings: higher = more signal;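 further: probe is a biotin-tagged antibody raised against NOTCH3 rather than NOTCH3 protein; score merges spot fluorescence near 667 nm with spot signal to noise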
[13] = probe aNOTCH2 binding on compound microarray – biochemical, small-molecule microarray, 635/667 nm fluorescence, primary screen (AID 1121); settings: higher = more signal;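 further: score merges feature fluorescence read at 667 nm with its signal to noise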
[14] = target: Carbonic anhydrase 2 (Homo sapiens) (UniProt P00918); experiment: compounds binding carbonic anhydrase 2 – biochemical, small-molecule microarray, Alexa647-labelled CAII, profiling panel (AID 1122); settings: CAII-A647 binding fluorescence, higher = more signal
[15] = COS7 lysate on small-molecule microarray, probe aHis, 635 nm (AID 1123); settings: COS7 cell lysate, fluorescence, higher = more signal;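 further: z-score combines 667nm fluorescence intensity with signal-to-noise per printed compound spot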
[16] = probe aLAP1 signal on lysate-treated microarray – cell lysate, small-molecule microarray, COS7 lysate, primary screen (AID 1124); settings: probe aLAP1, fluorescence, higher = more signal;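 further: lysate comes from COS7 cells expressing LAP1 and is applied at 0.3 µg/mL; score merges spot fluorescence near 667 nm with signal-to-noise over triplicate slides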
Sam68 (KHDRBS1) = experiment: compounds binding KHDRBS1 protein – biochemical, small-molecule microarray, 635 nm fluorescence, primary screen (AID 1125); settings: higher = more signal;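 further: score merges 667 nm channel intensity with signal to noise over triplicate slides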
[17] = system: Chordin-like protein 2 (CHRDL2); experiment: compounds binding chordin-like 2 – biochemical, small-molecule microarray, 635 nm fluorescence, primary screen (AID 1126); settings: fluorescence 635 nm, higher = more signal;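 further: printed compound slides probed with Chrdl2 protein at 4 µg/mL for 1 h at 4 C; score merges 667 nm emission intensity with signal to noise over three replicate slides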
[18] = target: Concanavalin-A (Canavalia ensiformis) (UniProt P02866); experiment: compounds binding concanavalin A lectin – biochemical, small-molecule microarray, Alexa647 label, 635 nm, artefact control for SMM control protein annotation, primary screen (AID 1127); settings: ConA-A647 binding fluorescence, higher = more signal;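 further: z combines 667 nm emission intensity with signal-to-noise across three replicate slides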
Chain of Concanavalin-A (Canavalia ensiformis) (P02866 whole entry, looked up): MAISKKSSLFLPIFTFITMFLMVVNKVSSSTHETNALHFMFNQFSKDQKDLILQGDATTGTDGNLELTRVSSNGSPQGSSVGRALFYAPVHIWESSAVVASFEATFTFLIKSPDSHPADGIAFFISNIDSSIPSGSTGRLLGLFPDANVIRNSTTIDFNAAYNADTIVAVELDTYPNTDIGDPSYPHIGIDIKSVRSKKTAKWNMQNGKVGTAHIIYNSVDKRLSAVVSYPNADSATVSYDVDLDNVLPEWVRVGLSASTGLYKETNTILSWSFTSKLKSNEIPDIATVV

Chain of Alpha-bungarotoxin (Bungarus multicinctus) (P60615 whole entry, looked up): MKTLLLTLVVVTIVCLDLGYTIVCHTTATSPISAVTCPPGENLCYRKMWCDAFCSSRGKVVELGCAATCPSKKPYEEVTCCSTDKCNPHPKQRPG
Chain of Left-right determination factor 2 (Homo sapiens) (O00292 whole entry, looked up): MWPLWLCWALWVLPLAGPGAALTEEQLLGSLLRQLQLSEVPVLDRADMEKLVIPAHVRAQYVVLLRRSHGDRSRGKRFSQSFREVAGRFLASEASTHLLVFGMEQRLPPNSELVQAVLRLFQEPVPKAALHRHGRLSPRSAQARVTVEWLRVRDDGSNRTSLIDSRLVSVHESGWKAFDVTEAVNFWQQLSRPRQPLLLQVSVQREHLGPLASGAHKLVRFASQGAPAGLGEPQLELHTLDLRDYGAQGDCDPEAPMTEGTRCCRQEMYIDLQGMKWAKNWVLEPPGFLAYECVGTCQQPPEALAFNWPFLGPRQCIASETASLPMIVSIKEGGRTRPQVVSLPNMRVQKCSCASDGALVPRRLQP
Chain of Albumin (Bos taurus) (P02769 whole entry, looked up): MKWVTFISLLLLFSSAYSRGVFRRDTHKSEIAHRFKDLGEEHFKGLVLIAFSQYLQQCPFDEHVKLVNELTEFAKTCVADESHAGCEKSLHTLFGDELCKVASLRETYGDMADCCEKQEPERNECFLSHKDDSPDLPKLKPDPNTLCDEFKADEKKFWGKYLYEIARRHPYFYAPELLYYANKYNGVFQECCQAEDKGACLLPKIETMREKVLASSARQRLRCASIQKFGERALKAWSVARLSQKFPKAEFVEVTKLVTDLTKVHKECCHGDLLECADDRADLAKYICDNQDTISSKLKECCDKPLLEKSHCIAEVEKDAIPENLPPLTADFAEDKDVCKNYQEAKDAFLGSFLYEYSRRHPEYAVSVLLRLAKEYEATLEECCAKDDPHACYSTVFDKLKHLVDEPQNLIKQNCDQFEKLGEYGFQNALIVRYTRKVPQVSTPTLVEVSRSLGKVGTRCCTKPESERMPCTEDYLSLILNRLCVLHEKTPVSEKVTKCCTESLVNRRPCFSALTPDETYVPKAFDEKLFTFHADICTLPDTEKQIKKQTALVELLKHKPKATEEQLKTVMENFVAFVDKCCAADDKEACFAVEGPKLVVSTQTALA
Chain of Torsin-1A-interacting protein 1 (Homo sapiens) (Q5JTV8 whole entry, looked up): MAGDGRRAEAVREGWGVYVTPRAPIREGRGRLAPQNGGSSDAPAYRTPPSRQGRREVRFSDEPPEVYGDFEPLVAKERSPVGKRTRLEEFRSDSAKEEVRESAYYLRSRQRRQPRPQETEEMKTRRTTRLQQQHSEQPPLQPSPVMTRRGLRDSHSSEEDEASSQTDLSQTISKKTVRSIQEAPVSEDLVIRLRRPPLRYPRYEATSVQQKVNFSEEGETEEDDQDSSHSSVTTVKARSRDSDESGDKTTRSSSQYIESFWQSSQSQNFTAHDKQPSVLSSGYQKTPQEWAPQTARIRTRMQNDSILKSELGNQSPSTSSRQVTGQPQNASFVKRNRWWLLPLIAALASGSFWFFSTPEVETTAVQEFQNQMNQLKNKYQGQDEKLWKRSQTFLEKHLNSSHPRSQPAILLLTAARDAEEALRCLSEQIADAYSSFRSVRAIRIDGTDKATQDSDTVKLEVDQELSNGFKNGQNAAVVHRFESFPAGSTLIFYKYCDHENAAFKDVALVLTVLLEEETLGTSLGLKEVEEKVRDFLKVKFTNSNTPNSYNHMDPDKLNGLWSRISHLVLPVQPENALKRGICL

| SMILES | composite z-score [1] | z-score [2] | composite z-score [3] | composite z-score [4] | composite z-score [5] | composite z-score [6] | composite z-score [7] | composite z-score [8] | composite z-score [9] | composite z-score [10] | composite z-score (Albumin (Bos taurus)) | composite Z-score [11] | composite z-score [12] | composite z-score [13] | composite z-score [14] | composite z-score [15] | composite z-score [16] | composite z-score (Sam68 (KHDRBS1)) | composite z-score [17] | composite z-score [18] |
| --- | --- | --- | --- | --- | --- | --- | --- | --- | --- | --- | --- | --- | --- | --- | --- | --- | --- | --- | --- | --- |
| CC1=C2[C@@H](CCc3ccccc3)OB(O)C[C@@H]2n2c(=O)n(-c3ccccc3)c(=O)n2C1 | 0.352 | -1.23 | 0.664 | 0.177 | -0.878 | -0.096 | 0.133 | -0.198 | 0.543 | -0.027 | 0.201 | 0.131 (inactive) | 0.199 | -0.11 | 0.478 | 0.224 | 0.0327 | 0.617 | 0.469 | 1 |
| COCCOC(=O)N1C(=O)[C@@]2(c3cc(C#CCNC(N)=O)ccc31)[C@H](C(=O)N1CCN(c3ncccn3)CC1)[C@H]1C(=O)O[C@H](c3ccccc3)[C@H](c3ccccc3)N1[C@@H]2c1ccccc1OCCO | 1.38 | -1.05 | 0.877 | 0.97 | 0.264 | 0.0375 | 0.175 | -0.319 | 0.82 | 0.904 | 0.413 | 0.255 (inactive) | 0.209 | 0.0066 | 0.358 | 1.08 | 0.427 | 1.31 | 0.867 | 1.02 |
| COc1ccc(C#Cc2ccc3c(c2)[C@]2(C(=O)N3)[C@H](c3ccc(O)cc3)N3[C@H](c4ccccc4)[C@H](c4ccccc4)OC(=O)[C@H]3[C@@H]2C(=O)N2CCCCCCC2)cc1 | 1.33 | -1.01 | 1.07 | 2.7 | 1.41 | 0.754 | 2.15 | 2.75 | 4.61 | 1.83 | 0.814 | 5.12 (inactive) | 1.84 | 0.939 | 0.504 | 3.27 | 0.998 | 1.31 | 1.23 | 1.14 |
| COC(=O)c1ccc(C(O)C2C=CC3C(=O)N(c4ccccc4)C(=O)C3N2Nc2ccc(C#N)cc2)o1 (stereo not given) | 1.18 | -0.133 | 0.196 | -0.118 | -0.637 | 0.0136 | 0.582 | 0.363 | 0.681 | -0.187 | 0.887 | -0.336 (inactive) | 0.0282 | -0.0878 | 0.436 | 2.85 | 0.387 | 0.735 | 0.0997 | 0.635 |
| COc1ccc(C#Cc2ccc3c(c2)[C@]2(C(=O)N3)[C@H](C(=O)NC[C@H](O)c3ccccc3)[C@H]3C(=O)O[C@H](c4ccccc4)[C@H](c4ccccc4)N3[C@@H]2c2ccc(OCCO)cc2)cc1 | 1.43 | -2.13 | 0.965 | 0.841 | -0.203 | 0.0037 | 0.327 | -0.611 | 0.952 | 1.76 | 0.265 | 0.53 (inactive) | 0.196 | -0.125 | 0.357 | 1.97 | 0.635 | 1.33 | 0.473 | 1.17 |
| COC(=O)[C@@]1(Cc2ccc(F)cc2)[C@H]2c3cc(C(=O)N(C)C)n(CCc4ccccn4)c3C[C@H]2CN1C(=O)c1ccccc1 | 1.39 | -0.72 | 0.384 | -0.012 | -0.47 | 1.12 | -0.394 | 0.796 | 0.468 | 0.292 | -0.0737 | 0.004 (inactive) | 1 | 0.2 | 0.827 | 2.75 | 0.52 | 1.29 | -0.464 | 0.542 |
| COCCOC(=O)N1C(=O)[C@@]2(c3cc(C#CCC(C(=O)OC)C(=O)OC)ccc31)[C@H](C(=O)N1CCCCCCC1)[C@H]1C(=O)O[C@H](c3ccccc3)[C@H](c3ccccc3)N1[C@@H]2c1ccc(OCCO)cc1 | 1.49 | -0.981 | 1.33 | 2.48 | 1.67 | 1.21 | 1.19 | 3.01 | 4.31 | 3.31 | 0.786 | 4.41 (inactive) | 1.61 | 0.738 | 0.643 | 3.78 | 1.06 | 1.3 | 1.53 | 1.15 |
| CC(C)N1C(=O)[C@@]2(c3ccc([N+](=O)[O-])cc3)CC(=O)N(CC34CC5CC(CC(C5)C3)C4)[C@@H]2c2ccc(CO)cc21 | -1.28 | -1.21 | -1.36 | -0.251 | 0.134 | -0.316 | -0.208 | 0.705 | -0.742 | -0.12 | -0.747 | -0.0775 (inactive) | 0.49 | -0.237 | -0.531 | 0.773 | 0.632 | -0.507 | -1.27 | 0.134 |
| O=C1N(CCS(=O)(=O)c2ccccc2)Cc2ccccc2C[C@]12N=C(c1ccc(OCCCO)cc1)O[C@@H]2c1ccccc1 | -0.183 | -2.19 | 0.947 | 2.54 | 0.422 | 0.122 | 0.21 | 1.21 | 1.88 | 1.59 | -0.591 | 0.339 (inactive) | 0.567 | 0.189 | 0.396 | 3.41 | 1.17 | 1.13 | 1.17 | 1.12 |
| C#CCN(C(/C=C/c1ccccc1)CO)C(C(=O)O)c1ccccc1 (stereo not given) | -0.943 | -0.206 | 0.111 | -0.238 | -0.707 | -0.0981 | -0.2 | -0.242 | -0.58 | 0.127 | -0.56 | 0.535 (inactive) | -0.389 | -0.181 | -0.199 | -0.21 | -0.0599 | -1.12 | 0.0041 | 0.0529 |
| CCOC(=O)C[C@H]1[C@H](OC(=O)c2ccccc2-c2ccccc2)[C@@H](NC(=O)c2ccc3ccccc3c2)c2cc(OCCCO)ccc2N1C(=O)c1ccc2ccccc2n1 | 1.12 | -1.08 | 0.043 | 0.0796 | -0.122 | -0.0441 | -0.214 | -0.364 | 0.4 | 0.164 | 0.43 | -0.666 (inactive) | 0.172 | -0.14 | 0.124 | 0.806 | -0.106 | 0.744 | -0.0077 | 0.406 |

Source: PubChem BioAssay
